# This is a sample that favours compounds with a hit; in the whole collection about 5.4% have one here.
# APOBEC3G inh – APOBEC3G (human) deaminase inhibition; Q9HC16; recombinant A3G, ssDNA deamination FAM/TAMRA fluorescence; inhibition, % at 20 µM; 330,000 tested, 0.28% active;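 active means inhibition of at least 40% at 20 µM, with no more than 30% in the related APOBEC3A deaminase screen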;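 further: plate controls were DMSO wells with A3G for no effect and wells lacking A3G enzyme for full effect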
# Target sequence (Q9HC16 whole entry, looked up): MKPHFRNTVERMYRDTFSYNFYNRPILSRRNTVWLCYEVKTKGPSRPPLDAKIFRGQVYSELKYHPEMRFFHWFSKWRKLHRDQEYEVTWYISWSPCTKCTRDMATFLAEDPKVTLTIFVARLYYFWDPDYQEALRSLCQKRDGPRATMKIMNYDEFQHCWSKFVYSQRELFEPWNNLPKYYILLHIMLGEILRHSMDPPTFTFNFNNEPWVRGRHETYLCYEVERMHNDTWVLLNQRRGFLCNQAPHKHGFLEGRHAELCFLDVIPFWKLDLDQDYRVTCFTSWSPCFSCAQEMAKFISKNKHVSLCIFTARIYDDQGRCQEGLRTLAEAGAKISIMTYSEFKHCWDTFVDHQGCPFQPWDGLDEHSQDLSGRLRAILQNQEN
# ALR H2O2 inh – inhibitors of human sulfhydryl oxidase ALR | purified ALR, DTT oxidation, H2O2 HRP-luminol luminescence | 290,000 tested, 3.8% active | AID 485317 | inhibition, % (test concentration not listed);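 active means mean replicate inhibition above about 79%, with every replicate also reaching it, limit read from the data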
# Target sequence (P55789 whole entry, looked up): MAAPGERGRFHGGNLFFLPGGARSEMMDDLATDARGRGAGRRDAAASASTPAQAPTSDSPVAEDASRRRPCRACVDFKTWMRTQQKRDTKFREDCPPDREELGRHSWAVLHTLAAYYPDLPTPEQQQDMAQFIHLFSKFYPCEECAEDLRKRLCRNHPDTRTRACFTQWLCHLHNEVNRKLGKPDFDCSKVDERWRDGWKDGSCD
# PHOSPHO1 block – PHOSPHO1 (human) inhibition; 290,000 tested, 1.1% active; recombinant PHOSPHO1, absorbance phosphatase assay; Q8TCT1; inhibition, % at 13.3 µM; in the data active means inhibition above about 60%
# aDG glyco up – alpha-DG glycosylation activation; Pro5-aDG cells, alpha-DG glycosylation AlphaScreen (IIH6); 0% Pro5, 100% B10-LARGE cell signal; activation, % at 10 µM; 360,000 tested, 0.22% active;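 active means activation of at least 8% versus controls, or a plate z-score of at least 8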;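 further: Pro5 are CHO cells carrying HIG-tagged alpha-DG that lacks glycosylation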
# rCAG RNA binder – molecules binding r(CAG) RNA repeats; 370,000 tested, 1.3% active; inhibition, % at 3 µM; r(CAG) RNA repeat, TO-PRO-1 dye displacement fluorescence; AID 651821;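 active means inhibition above the plate cutoff, the mean of all test compounds on that plate plus 3 SD, cut at about 35% in these data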;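 further: 0% = DMSO alone and 100% = 100 µM mitoxantrone as full dye displacement; higher means more dye released from RNA so lower well fluorescence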
# A3A deaminase – blocks human APOBEC3A ssDNA deamination; P31941; 330,000 tested, 0.41% active; recombinant A3A, FAM/TAMRA ssDNA deamination fluorescence; inhibition, % at 20 µM;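 active means at least 40% inhibition at 20 µM here, with at most 30% in a related deaminase screen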;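 further: plate controls were A3A with DMSO for no effect and wells lacking A3A enzyme for full effect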
# * hit, by the source's call; x = no result given.
SMILES,APOBEC3G inh,ALR H2O2 inh,PHOSPHO1 block,aDG glyco up,rCAG RNA binder,A3A deaminase
CSCC[C@H](NC(=O)N1CCn2c1nc1ccccc12)C(=O)NCc1ccco1,-3,96*,14,0,1,3
COc1ccc(CN2C[C@]3(C=C4CCCCC4n4c(=O)n(-c5ccccc5)c(=O)n43)N(C(=O)OCc3ccccc3)C2=NC(=O)c2ccccc2)c(OC)c1 (some centres not stated),x,x,x,x,12,x
COc1cccc(C=Nc2ccccc2C#N)c1O,-4,x,1,0,1,-2
N=C(N)SCc1ccc(Cl)cc1Cl,-5,99*,-5,0,7,-2
O=c1oc2ccccc2cc1NCc1ccccc1O,-10,96*,-14,0,3,-4
Cc1cn([C@H]2C[C@H](O)[C@@H](CNCc3cc(Br)ccc3OCc3ccccc3)O2)c(=O)[nH]c1=O,x,x,x,0,2,x
O=S(=O)(Nc1nnc(C2CCCCC2)s1)c1ccc(F)cc1,2,-1,46,0,30,3
COc1ccc2cc(C(c3nnnn3CCc3ccccc3)N3CCCC(C)C3)c(=O)[nH]c2c1 (configuration not stated),4,-7,82*,0,3,0
CSc1ncc(-c2ccc(Cl)cc2)[nH]1,0,98*,-26,0,0,-1
Cc1nn(-c2ccccc2)c2sc(C(=O)NC3CCCC3)cc12,x,x,x,x,4,x
C[N+]1(CCOc2ccc([N+](=O)[O-])cc2)CCOCC1,36,-5,97*,0,1,77
CC(C)Cn1c(-c2ccncc2)n[nH]c1=S,11,87*,-80,0,-2,0
CCCCn1c(Cc2ccccc2)n[nH]c1=S,28,45,-24,0,-3,-4
COc1ccc(-c2cc3ccc(O)cc3oc2=O)cc1OC,-6,99*,-5,0,3,-4
O=C(O)C1CCCN(S(=O)(=O)c2cccs2)C1 (configuration not stated),2,-5,4,0,-1,-3
CCCC[n+]1ccn(-c2nc3ccccc3nc2[N-]S(=O)(=O)c2ccc(Cl)cc2)c1,-9,x,3,0,-2,-4
Cc1[nH]n(C)c(=O)c1C(=O)c1c(-c2ccccc2Cl)noc1C,-3,85*,-6,0,-6,1
Cc1[nH]c2ccc(-c3n[nH]c(=S)n3C)cc2c1C,31,98*,98*,0,-1,-7
N#Cc1ccc(Cn2ccc3ccc(-c4ccc5ccn(C(=O)C6CC6)c5c4)cc32)cc1,x,x,x,x,21,x
O=C(CSc1nc2ccccc2s1)NCCCN1CCOCC1,-3,-11,-7,0,-1,-1
O=S(=O)(c1sccc1Br)n1c(CN2CCOCC2)nc2ccccc21,x,x,x,x,3,x
Cc1ccc(OCc2nnc(SCC(=O)Nc3ccc(S(N)(=O)=O)cc3)n2-c2ccc(Cl)cc2)cc1,x,x,x,x,11,x
C[C@@H]1CN([C@@H](C)CO)C(=O)CCCn2cc(nn2)CO[C@H]1CN(C)S(=O)(=O)c1ccc2c(c1)OCCCO2,x,x,x,0,1,x
Clc1ccccc1-c1nnc2sc(-c3ccc(Br)o3)nn12,-7,-6,80*,0,0,-2
COc1ccccc1N1CCN(S(=O)(=O)c2cc(Br)cnc2N)CC1,-5,4,64*,0,-3,-2
SMILES,APOBEC3G inh,ALR H2O2 inh,PHOSPHO1 block,aDG glyco up,rCAG RNA binder,A3A deaminase
O=C(O)C1OC(Oc2c(-c3ccc(O)c(O)c3)oc3cc(O)cc(O)c3c2=O)C(O)C(O)C1O (configuration not stated),5,99*,6,x,x,9
CC1CC(C)CN(c2ccc(-n3cnnn3)cc2[N+](=O)[O-])C1 (configuration not stated),4,-1,60*,0,2,3
CC(C)(C)NC(=O)CSc1nnc(-c2c[nH]c3ccccc23)o1,5,-9,14,0,6,1
C#CCSc1nnc(-c2ccc(OC)cc2)o1,-4,-4,69*,0,2,-2
Oc1ccc(C23CC4CC(CC(C4)C2)C3)cc1O,x,99*,26,0,8,x
Cc1cccc(NCc2ccc([N+](=O)[O-])s2)c1,-6,98*,14,0,3,-3
Cc1cc(C(=O)CSc2nnc(-c3ccco3)o2)c(C)n1-c1ccc2c(c1)OCCO2,-5,-7,92*,0,20,-5
N#CC1=C(N)N(c2ccccc2)C(c2ccco2)C1(C#N)C#N (configuration not stated),-6,94*,28,0,3,-3
O=C(C1=C(O)C(=O)N(CCCN2CCOCC2)C1c1ccc(Cl)cc1)c1cc2ccccc2o1 (configuration not stated),-9,92*,-12,x,16,-12
O=C(N[C@H](C(=O)N1CCC[C@H]1C(=O)NC1CCCC1)c1ccccc1)c1ccccc1,x,x,x,x,0,x
COc1ccc(C(=O)C(=O)N2CCN(S(=O)(=O)c3cccc4c(N(C)C)cccc34)CC2)cc1OC,x,x,x,x,8,x
Cc1ccc(NCCNc2ccc(C)cc2)cc1,-2,99*,-6,0,-3,0
CCOC(=O)N1CCN(C(=O)CSc2ccc(-c3ccc(OC)c(OC)c3)nn2)CC1,-4,x,53,1,-4,-3
O=C(CNC(=O)c1ccco1)NCC(=O)OCC(=O)c1ccc(Cl)c([N+](=O)[O-])c1,-1,98*,19,0,2,2
Cc1cc2nc(-c3cccc(Cl)c3)c(Cc3ccccc3)n2c(C)c1Br,x,x,x,0,x,x
COc1ccc(/C=C2/SC(c3ccc(C)cc3)=NC2=O)cc1OC,-5,-3,74*,0,15,-7
Cc1n[nH]c(=S)n1-c1ccccc1,-8,49,90*,0,-1,-5
CCn1c(C(=O)O)c(CC(=O)Nc2cccc(C(F)(F)F)c2)c2ccccc21,-7,5,x,0,35*,-2
Nc1ccccc1Nc1nc2ccccc2[nH]1,-74,99*,8,1,6,-4
CCOc1cc(/C=C/c2ccc3cccc([N+](=O)[O-])c3n2)ccc1O,-5,94*,-5,0,28,-3
COc1ccc2c(c1OC)C(=O)OC2Nc1nc(-c2cc3ccccc3oc2=O)cs1 (configuration not stated),-6,x,2,0,9,-3
O=C(CSc1nnc(CNC(=O)c2c(F)cccc2F)o1)Nc1ccc2c(c1)OCCO2,-8,98*,34,0,2,-2
O=C(Nc1ccccn1)c1ccc(C(=O)c2ccccc2)cc1,-12,3,x,0,-1,1
O=c1c2ccccc2n(Cc2ccccc2)n1[C@@H](Cc1ccccc1)Cn1cc(-c2ccc(-c3ccccc3)cc2)nn1,x,x,x,x,10,x
CC(C)=NNc1nc(-c2ccc(N3C(=O)CCC3=O)cc2)cs1,-3,99*,-99,0,24,-4
Cc1noc(NS(=O)(=O)c2ccc(NC(=O)CCN3C(=O)c4ccccc4C3=O)cc2)c1C,-4,94*,28,0,14,-4

# High-throughput results deposited in PubChem BioAssay by several laboratories.
